Data taken from PubChem BioAssay AID2253 (Southern Research Specialized Biocontainment Screening …, 2010).
Screen size: about 2,200 compounds; about 1,300 (59%) were called active. So high a share suggests a set chosen from earlier hits. Only a sample is shown. Entries with a potency or affinity are not part of this list. Unmarked numbers belong to inactive results. No rule for the calls is given here.

assay: human monocytic cell viability reduction – S. typhimurium screen hits, cytotoxicity control for Salmonella PhoP regulon inhibitors, dose response (AID 2253); details: THP-1 viability, CellTiter-Glo luminescence, 72 h; series mostly up to 50 µM; viability: at the top concentration

Compound	viability
OC(COCc1cccs1)CN1CCN(c2ccccn2)CC1 (configuration not stated)	97.5%
CCCCOC(=O)CCNc1n[nH]c(=O)[nH]c1=O	95%
Clc1ccc(CNCc2cccs2)cc1Cl	87.5%
O=C(Cc1cn2ccsc2n1)Nc1ccccc1Oc1ccccc1	87.3%
Cc1ccc(S(=O)(=O)NCCC(=O)OCn2nnc3ccccc3c2=O)cc1	94.5%
CN(C(=O)/C=C/c1ccccc1)C1CCS(=O)(=O)C1 (configuration not stated)	95.7%
CNC(=O)c1ccc(-c2ccc(F)cc2)s1	86%
CCCSc1nc(N2CCCC2)c2c(c1C#N)CC(C)(C)OC2	85.5%
C=CCNC(=O)c1ccc(N(C)S(=O)(=O)c2ccc(OC)cc2)cc1	94.2%
CC1CN(C(=O)CCc2ccccc2)C(C)CN1C(=O)CCc1ccccc1 (configuration not stated)	93.1%
O=C(c1ccc(Cl)cc1Cl)C1(n2cncn2)Oc2ccccc2C1O (configuration not stated)	89.8%
Cc1ccc(C(=O)NCc2ccc(Cl)cc2)o1	92.7%
O=[N+]([O-])c1ccc(-c2ccn[nH]2)o1	115%
COc1cccc(OC)c1C(=O)NC(=S)Nc1cc(-c2nc3ccccc3[nH]2)ccc1Cl	93%
CN(c1ccccc1)S(=O)(=O)c1ccc(C(=O)Nc2nnc(-c3ccc(F)cc3)o2)cc1	120%
COC(=O)c1c(C(=O)OC)c(-c2cccc(C)c2)n2c1CS(=O)(=O)C2	83.7%
CCn1cc(C(C)(C)C)c(C#N)c1NC(C)=O	85.9%
O=C(Cn1cnc2scc(-c3ccccc3)c2c1=O)N1CCOCC1	98.7%
C=CC1=C(C(=O)O)N2C(=O)[C@@H](NC(=O)/C(=N/OCC(=O)O)c3csc(N)n3)[C@H]2SC1	105%
CC(C)(C)c1n[nH]c(=S)n(/N=C/c2cccs2)c1=O	98.4%
Cc1ccsc1/C=N/NC(=O)Cn1cnc2ccccc21	85.7% [at 25 µM]
C=CCSC1=Nc2sccc2C2=NC(=O)CN12	94.6%
NC(=O)c1oc2ccccc2c1NC(=O)CN1CCCCC1	90.4%

Compound	viability
O=C(CN1CCCCC1)Nc1cccc2c1OCO2	99%
O=c1[nH]c2cc3c(cc2cc1CN(CCc1ccccc1)Cc1nnnn1CC1CCCO1)OCO3 (configuration not stated)	85.9%
CC(C)CNC(=S)NC1CCCC1	91.8%
CN(C)CCNC(=O)c1ccc(COCC(F)(F)F)cc1	116%
Cc1cc([N+](=O)[O-])ccc1NC(=O)Cc1ccc(F)cc1	91.8%
O=C(CN1CCC(NC(=O)c2cccc(F)c2)CC1)NCc1ccccc1F	101%
Cn1c(SCC(=O)NC(=O)c2cccc([N+](=O)[O-])c2)nnc1-c1ccc(F)cc1	102%
COc1ccc(/C=C/C(=O)O)cc1COc1cccc(C)c1	89.3%
O=C(NCC(=O)N(c1cccnc1)C(C(=O)NCc1ccco1)c1ccccc1)c1ccco1 (configuration not stated)	96.2%
COC(=O)c1ccccc1NC(=O)CS(=O)(=O)Cc1nc(-c2ccc(C)cc2)oc1C	80.8%
COc1ccc(-c2nnn(CC(=O)N(Cc3ccco3)C(C(=O)NCC3CCCO3)c3ccco3)n2)cc1 (configuration not stated)	87%
CSCC[C@H](NC(=O)Nc1ccc(C)cc1)C(=O)O	97.3%
C=C(C)C1Cc2cc3ccc(=O)oc3cc2O1 (configuration not stated)	80.7% [at 12.5 µM]
CCOC(=O)N1CCC(NC(=O)CCC(=O)c2ccccc2)CC1	94.4%
COc1ccc(-c2nnc(SCCC(=O)O)n2-c2ccccc2)cc1	92.9%
Cc1cccnc1NC(=O)CCCN1C(=O)c2ccccc2C1=O	95.8%
Cc1cccc(C)c1NC(=O)CSc1nnc(NC(=O)CN2CCOCC2)s1	87.5%
CCCOc1ccc(C(=O)NC(=S)N2CCN(c3cc4c(cc3F)c(=O)c(C(=O)O)cn4CC)CC2)cc1	89%
Nc1nnc(Sc2ccc(Cl)cc2[N+](=O)[O-])s1	103%
c1ccc2oc(SCc3cn4ccccc4n3)nc2c1	85.5%
NC(=O)c1cnn(Cc2ccc(Cl)cc2)c1N	95.4%
CC(=O)Cn1cnc2sc(-c3ccccc3)cc2c1=O	95.9%
Nc1ccc(S(=O)(=O)Nc2ccc(Cl)nn2)cc1	89.7%

Compound	viability
Cc1nc2cc(NC(=O)N3CCN(c4ccccn4)CC3)ccc2o1	84.4%
Cc1ccc(C(=O)C2COC(=O)C2)cc1 (configuration not stated)	98.3%
Cc1cc2nn(-c3ccccc3)nc2cc1NC(=O)c1cccs1	95%
COc1cccc(NC(=O)CNC(=O)c2cccs2)c1	92.6%
O=S(=O)(c1ccc(S(=O)(=O)N2CCN(C/C=C/c3ccccc3)CC2)cc1)N1CCCC1	83.2%
COCCNC(=O)CSCc1c(F)cccc1Cl	94.2%
Cc1nc2c(Cl)cccc2c2c1CC(CBr)O2 (configuration not stated)	83.2%
CN(C)CCNc1nc(-c2ccccc2)nnc1C(F)(F)F	98.1%
Cc1cccc(C=Nc2ccc3c(c2)oc2ccccc23)c1O	100%
CCNC(=S)NNC(=O)c1ccc(OC(F)F)cc1	84% [at 25 µM]
Nc1nc(C2CCCCC2)cs1	91.3%
COc1ccc(C2=Nc3cccc4cccc(c34)N2)cc1	107%
O=S(=O)(NC1=NCCCCC1)c1cccs1	96.8%
C=CCOc1ccc(CNc2nn[nH]n2)cc1	91.5%
OCCN(Cc1ccccc1)Cc1ccc(Cl)cc1	86.6%
CN(C)S(=O)(=O)Nc1ccc(C(=O)O)cc1	85.3%
CC1CC(C)CN(CCCNC(=O)C2CCC(=O)N2C2CCCC2)C1 (configuration not stated)	98.3%
CCOCC(=O)Nc1ccc(F)c(F)c1	94.5%
O=C(Cn1ncc2c(=O)oc3ccccc3c21)N1CCN(c2ccccn2)CC1	101%
Cc1ccccc1C(=O)N(C)Cc1ccccc1	93.6%
CCOC(=O)c1ccc(N2CCN(c3ccc(F)cc3)CC2)c(NC(=O)Nc2cccc(OC)c2)c1	94%
Cc1ccc2occ(/C=N/O)c(=O)c2c1	85%
O=C(O)C1CCCN1S(=O)(=O)c1ccc2[nH]c(=O)c(=O)[nH]c2c1 (configuration not stated)	99.7%

Compound	viability
O=C(CSc1nnc2n(C3CCCCC3)c(=O)c3ccccc3n12)OC1CCCCC1	92.5%
Cc1ccc(S(=O)(=O)NC2=NCN(CCOC(=O)c3ccc([N+](=O)[O-])cc3)CN2)cc1	103%
Cc1ccc(C(=O)NCC(=O)NCC(=O)OCC(=O)c2ccc([N+](=O)[O-])cc2)cc1	90.7%
Nc1ncncc1-c1ccc(Cl)cc1	86.4%
N#Cc1c(N)nc(SCC(=O)NC2CCCCC2)c(C#N)c1-c1ccc(Cl)cc1	90.8%
CCn1cc(C(=O)O)c(=O)c2cc(F)c(N3CCN(C(=S)NC(=O)c4cccc(C)c4)CC3)cc21	110%
CN1/C(=C/C=N/NC(=O)c2ccc([N+](=O)[O-])cc2)C(C)(C)c2ccccc21	97.2%
O=C(COc1ccc(Br)cc1Cl)NC(=O)NCc1ccccc1	88.9%
Clc1ccc(OCCn2ccnc2)c(Br)c1	80.3%
COc1cc(C)ccc1OCCCOc1ccccc1Br	92.4%
CC(C)Oc1cccc(C(=O)NC(=S)Nc2ccccc2)c1	102%
Cc1cc(C)c(NC(=S)NC(=O)c2ccc(-c3ccccc3)cc2)c(C)c1	101%
Nc1cc(=O)[nH]c(=S)n1-c1cccc(C(F)(F)F)c1	92.3%
Cn1cc(-c2nnnn2-c2cccc(C(F)(F)F)c2)c(C(F)(F)F)n1	91.9%
Cc1ccc(/C=C/c2nnc(-c3ccc(C)cc3)o2)cc1	89.6%
COc1ccc(OC)c(NC(=O)c2ccccc2NS(=O)(=O)c2cccc3cccnc23)c1	86.2%
O=C(CSc1ncn[nH]1)Nc1cccc2ccccc12	94.5%
COc1ccc(CCN2CC3=C(C2=O)C(c2ccccc2)NC(=O)N3C)cc1OC (configuration not stated)	94.7%
Cc1ccc(C(=O)COC(=O)CNS(=O)(=O)c2ccccc2)cc1[N+](=O)[O-]	86.3% [at 12.5 µM]
O=C(Cc1ccc(Cl)cc1)NNS(=O)(=O)c1ccc([N+](=O)[O-])cc1	106%
O=C(N[C@H](CO)[C@H](O)c1ccc([N+](=O)[O-])cc1)C(Cl)Cl	103%
COc1ccc2nc(-c3ccccc3)cc(OC)c2c1	86.2%
Cc1ccc(-c2n[nH]c(=S)n2/N=C/c2cc3c(cc2[N+](=O)[O-])OCO3)cc1	80.4%

Compound	viability
Cc1nc2ccccc2c(=O)n1/N=C/c1ccc(N(C)C)cc1	99.1%
CN(C)c1ccc(/C=N/c2cc(-c3ccccc3)nn2-c2ccccc2)cc1	81.5%
CO[C@@]1(NC(=O)C2SC(=C(C(N)=O)C(=O)O)S2)C(=O)N2C(C(=O)O)=C(CSc3nnnn3C)CS[C@@H]21 (some centres not stated)	87.5%
CCCn1nnc(NC(=O)c2ccc(Br)o2)n1	86%
FC(F)(F)c1cc(C(F)(F)F)c2ccc(Oc3ccccc3)nc2n1	101%
Cc1ccc(NS(=O)(=O)c2ccccc2)c2c1CC(C)(C)O2	83.2%
O=C1N=c2ccccc2=C1c1[nH]c(=S)[nH]c1O	105%
Cc1ccc(Nc2nc(N)nc(CC#N)n2)cc1	87%
C=CCn1c(SCC(=O)Nc2nnc(CC)s2)nnc1-c1cccnc1	95.3%
O=C(COC(=O)c1cn(-c2ccccc2)nc1-c1ccccc1)c1cccc([N+](=O)[O-])c1	102%
O=C(c1cn(-c2ccccc2)nc1-c1cccnc1)N1CCCCC1	94.1%
c1ccc(CSc2snnc2-c2ccccc2)cc1	83.8% [at 25 µM]
[O-]/[N+](=C\c1ccncc1)c1ccccc1	99.6%
BrC(=C\c1ccccc1)/C=N/N1CCN(c2ccccn2)CC1	91%
COC(=O)c1sc2ccccc2c1-n1cccc1C(=O)C(=O)Nc1ccc(Cl)cc1	85.5%
O=C1CCCc2c1cc(C(=O)NCc1ccco1)c(=O)n2-c1ccc(Cl)cc1	99.9%
CC(=O)c1cccc(NC(=O)NCc2ccco2)c1	83.1%
CCCCN(C)C(=O)c1cn(C)c2ccc(S(=O)(=O)N(C)C)cc2c1=O	98.4%
CO[C@H]1/C=C/O[C@@]2(C)Oc3c(C)c(O)c4c(O)c(c(C=NN5CCN(C)CC5)c(O)c4c3C2=O)NC(=O)/C(C)=C\C=C\[C@H](C)[C@H](O)[C@@H](C)[C@@H](O)[C@@H](C)[C@H](OC(C)=O)[C@@H]1C	84.4%
O=Cc1cccn1Cc1ccccc1[N+](=O)[O-]	111%
